Reference: PubChem BioAssay
Where “and” joins values, the source holds several entries; their conditions need not be identical. Equal values may be shown once. Calls of active or inactive are those of the source.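 Rule for the calls: active = inhibition above 50%; inactive = the rest.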

Assay: human hepatoma cell viability loss – ATP luminescence, cytotoxicity control for P. falciparum antimalarial project, primary screen (AID 2303);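 note: 0% = DMSO wells and 100% = digitonin-killed cells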
Details: HepG2 viability, 24-48 h, at 10 µM, active compounds read high
For `CC(C)c1ccc(CN2CCCCC(NC(=O)c3cc(-c4ccccc4Cl)cs3)C2)cc1` (configuration not stated), the inhibition was 8% (inactive). With `Cc1cccc2[nH]c(-c3cccc(-c4cccc(CNCCCN5CCCC5=O)c4)c3)nc12` the inhibition was 9% (inactive). In the case of `O=C(Nc1cccc(-c2cccc(-c3nc4ccccc4[nH]3)c2)c1)N[C@@H]1C[C@H]1c1ccccc1`, the inhibition is reported as 40% (inactive) and 8% (inactive). With `O=C1C(c2ccccc2)=C(Nc2cc(Cl)cc(Cl)c2)c2ccccc21` the inhibition was -4% (inactive). For `O=C(NC1CC1)c1ccc(Cn2c(SCc3cccc(Cl)c3)nc3ccccc3c2=O)cc1`, the inhibition was 2% (inactive). With `COc1ccc2nc(C)cc(NN=Cc3ccccc3Cl)c2c1` the inhibition was 0% (inactive). For `Clc1ccc2c(NCCNc3ccnc4cc(Cl)ccc34)ccnc2c1`, the inhibition was 6% (inactive). With `O=C(Nc1cccc(CN2CCN(Cc3ccc(O)cc3)CC2)c1)c1ccc(Cl)c(Cl)c1` the inhibition was 30% (inactive). For `Cc1[nH]c(C)c(-c2ccc(CCc3ccc(N)cc3)cc2)c(=O)c1Cl`, the inhibition was 2% (inactive). With `CC(CNC(=O)c1cc2c(Cl)cc(Cl)cc2[nH]1)CNc1cc(=O)c2ccccc2[nH]1` (configuration not stated) the inhibition was 11% (inactive). For `C=C[C@H]1CN(CCCCCCC)CC[C@H]1CCN(C)c1ccnc2ccc(OC)cc12`, the inhibition was 22% (inactive). With `Fc1ccc2ncc(Cl)c(CCN3CCC(NCc4cc5c(cn4)OCCO5)CC3)c2c1` the inhibition was 24% (inactive). For `CC(C)(C)c1ccc(N2C(N)=NC(N)=NC2(C)C)cc1`, the inhibition was 27% (inactive). For `CCN(CC(C)O)C(=O)c1ccc(-c2ccc(-c3nc4c(C)cccc4[nH]3)cc2)cc1` (configuration not stated), the inhibition was 18% (inactive). With `CN1CCC(C(=O)Nc2ccc(-c3cccc(-c4nc5ccc(C(F)(F)F)cc5[nH]4)c3)cc2)CC1` the inhibition was 28% (inactive). In the case of `O=C1C(c2ccccc2)=C(Nc2ccc(Cl)cc2)c2ccccc21`, the inhibition is reported as 5% (inactive). With `Cc1cc(O)c(-c2cc(C(=O)Nc3cccnc3)[nH]n2)cc1C` the inhibition was 12% (inactive). For `CCCC(C)Nc1nc(C)cc(N[C@@H](CC(C)C)C(=O)NCc2ccc(C)cc2)n1` (some centres not stated), the inhibition was 16% (inactive). In the case of `O=C(NC1CC1)c1cnc(N2CCCC(c3ccccc3)C2)c(Cl)c1` (configuration not stated), the inhibition is reported as 6% (inactive). In the case of `CCCCSc1c(CNCCCCCCNCc2ccc3ccccc3c2SCCCC)ccc2ccccc12`, the inhibition is reported as 99% (active). With `Cc1cccc2[nH]c(-c3ccc(-c4cccc(NC(=O)NCc5cccc(F)c5)c4)cc3)nc12` the inhibition was 27% (inactive). For `COc1ccc(CN(C)CCCSc2ccc(NC(=O)c3cccc4c(=O)cc(-c5ccccc5)[nH]c34)cc2)cc1OC`, the inhibition was 15% (inactive). With `O=C(/C=C/c1ccc(Cl)c(Cl)c1)NCCCCCN1CCCN(C(=O)Nc2cccc(F)c2)CC1` the inhibition was 20% (inactive). For `NC(=O)COc1cccc2c1CCN(CCN1CCC(NC(=O)c3ccc(-c4ccc(Cl)cc4)cc3)CC1)C2`, the inhibition was 44% (inactive). With `CN1CCC(NCc2cccc(-c3cccc(-c4nc5ccc(C(F)(F)F)cc5[nH]4)c3)c2)CC1` the inhibition was 35% (inactive). In the case of `Cn1ncc2c3c(CCN4CCC(NCc5cc6c(cn5)OCCO6)CC4)c(Cl)cnc3ccc21`, the inhibition is reported as 1% (inactive). With `CC1(C)N=C(N)N=C(N)N1c1ccc2ccccc2c1` the inhibition was 48% (inactive). For `O=C(Nc1cc(Cl)ccc1O)c1ccc(Oc2ccc(C(=O)Nc3cc(Cl)ccc3O)cc2)cc1`, the inhibition was 32% (inactive). In the case of `FC(F)(F)c1cccc(CNCCCCCNCc2ccc(Cl)cc2)c1`, the inhibition is reported as 13% (inactive). In the case of `CC(C)(C)c1ccc(CN2CCC(NC(=O)c3ccc(-c4ccccc4Cl)s3)CC2)cc1`, the inhibition is reported as 36% (inactive). For `CCc1cc2c(N)nc(N)nc2nc1-c1ccccc1`, the inhibition was 18% (inactive). In the case of `COc1ccc(CNCc2ccc(F)cc2)cc1-c1ccc(OC)c(S(=O)(=O)NCCN2CCCC2)c1`, the inhibition is reported as 24% (inactive). With `O=C(NCCc1ccc(Cl)c(Cl)c1)c1ccc(CNC(=O)c2ccc(O)c(-c3ccc(Cl)c(Cl)c3)c2)cc1` the inhibition was 0% (inactive). In the case of `CCc1cn2c3c(cc(C(=O)N[C@@H](Cc4cc(F)cc(F)c4)[C@H](O)CNC4CC4)cc13)N(C)S(=O)(=O)CC2`, the inhibition is reported as 3% (inactive). With `O=C(NCCCCN1CC[C@@H]2c3cccc(O)c3CC[C@H]21)c1ccc(-c2ccccc2)cc1` the inhibition was 23% (inactive). With `CS(=O)(=O)c1ccc(CNCc2cccc(-c3cccc(-c4nc5ccc(F)cc5[nH]4)c3)c2)cc1` the inhibition was 11% (inactive). For `COc1cccc(CNC(=O)c2cnc(N3CCN(c4ccncc4)CC3)c(Cl)c2)c1`, the inhibition was 25% (inactive).
